Measurements: the supplement of paper PMC11732987, “Enantioselective OTUD7B fragment discovery through chemoproteomics screening and high-throughput optimisation” (Communications Chemistry, 2025)

How the values were obtained:
Test in all cases: log2 ratio of Biotin-Ahx-Ub-VS probe labelling (fragment/DMSO); higher = less target engagement (more negative = stronger competition), active = hit call of the paper (q ≤ 0.05, log2 ratio ≤ -1)
Details in all cases: compound concentration: 200 uM; treatment time: 3 h
USP34 = USP34 (UniProt Q70CQ2)
In short: (§1)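 HEK293T lysate, 495 µg per sample in Tris/CHAPS/IGEPAL buffer with protease inhibitors, was treated in triplicate with fragment at 200 µM or vehicle for 3 h and then with Biotin-Ahx-Ub-VS at 0.5 µM final for 1 h. Labelled DUBs were NeutrAvidin-enriched, digested with LysC and trypsin, and run by diaPASEF LC-MS/MS. Spectronaut label-free quantities were global-median-normalised, and values are average log2 fragment/vehicle ratios by unpaired t-test on proteins with ≥2 unique peptides.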

USP36 = molecular target: T1, USP36 (UniProt Q9P275)
T1 sequence (whole entry): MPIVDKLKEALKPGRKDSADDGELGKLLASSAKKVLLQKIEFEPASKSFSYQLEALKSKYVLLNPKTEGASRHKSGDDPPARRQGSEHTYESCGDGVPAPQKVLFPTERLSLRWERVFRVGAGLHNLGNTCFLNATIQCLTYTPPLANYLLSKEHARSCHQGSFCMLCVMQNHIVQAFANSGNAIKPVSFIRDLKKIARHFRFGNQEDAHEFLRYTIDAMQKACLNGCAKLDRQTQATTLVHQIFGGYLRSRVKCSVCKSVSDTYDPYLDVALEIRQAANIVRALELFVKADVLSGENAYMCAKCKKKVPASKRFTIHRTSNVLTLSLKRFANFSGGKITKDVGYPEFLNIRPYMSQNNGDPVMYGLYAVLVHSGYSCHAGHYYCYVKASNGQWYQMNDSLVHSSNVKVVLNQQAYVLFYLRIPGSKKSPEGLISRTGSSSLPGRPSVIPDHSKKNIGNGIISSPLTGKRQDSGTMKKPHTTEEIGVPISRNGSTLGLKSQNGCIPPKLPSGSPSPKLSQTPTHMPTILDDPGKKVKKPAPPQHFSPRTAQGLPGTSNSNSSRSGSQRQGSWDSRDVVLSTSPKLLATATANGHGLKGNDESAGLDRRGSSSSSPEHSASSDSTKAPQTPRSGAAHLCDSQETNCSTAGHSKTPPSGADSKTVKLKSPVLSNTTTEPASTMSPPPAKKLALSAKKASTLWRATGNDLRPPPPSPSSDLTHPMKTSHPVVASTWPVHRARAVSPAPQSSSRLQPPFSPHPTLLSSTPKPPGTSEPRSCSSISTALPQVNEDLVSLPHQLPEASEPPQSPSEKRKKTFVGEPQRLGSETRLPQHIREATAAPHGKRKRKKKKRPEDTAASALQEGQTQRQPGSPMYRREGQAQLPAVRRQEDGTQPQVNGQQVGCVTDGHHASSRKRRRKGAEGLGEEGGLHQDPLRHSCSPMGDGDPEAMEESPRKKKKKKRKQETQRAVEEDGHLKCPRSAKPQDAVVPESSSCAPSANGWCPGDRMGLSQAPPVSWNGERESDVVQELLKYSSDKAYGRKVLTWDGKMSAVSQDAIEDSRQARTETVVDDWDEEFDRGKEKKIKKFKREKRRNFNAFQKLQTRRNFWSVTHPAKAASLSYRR
In short: as §1

USP38 = molecular target: T2, USP38 (UniProt Q8NB14)
T2 sequence (whole entry): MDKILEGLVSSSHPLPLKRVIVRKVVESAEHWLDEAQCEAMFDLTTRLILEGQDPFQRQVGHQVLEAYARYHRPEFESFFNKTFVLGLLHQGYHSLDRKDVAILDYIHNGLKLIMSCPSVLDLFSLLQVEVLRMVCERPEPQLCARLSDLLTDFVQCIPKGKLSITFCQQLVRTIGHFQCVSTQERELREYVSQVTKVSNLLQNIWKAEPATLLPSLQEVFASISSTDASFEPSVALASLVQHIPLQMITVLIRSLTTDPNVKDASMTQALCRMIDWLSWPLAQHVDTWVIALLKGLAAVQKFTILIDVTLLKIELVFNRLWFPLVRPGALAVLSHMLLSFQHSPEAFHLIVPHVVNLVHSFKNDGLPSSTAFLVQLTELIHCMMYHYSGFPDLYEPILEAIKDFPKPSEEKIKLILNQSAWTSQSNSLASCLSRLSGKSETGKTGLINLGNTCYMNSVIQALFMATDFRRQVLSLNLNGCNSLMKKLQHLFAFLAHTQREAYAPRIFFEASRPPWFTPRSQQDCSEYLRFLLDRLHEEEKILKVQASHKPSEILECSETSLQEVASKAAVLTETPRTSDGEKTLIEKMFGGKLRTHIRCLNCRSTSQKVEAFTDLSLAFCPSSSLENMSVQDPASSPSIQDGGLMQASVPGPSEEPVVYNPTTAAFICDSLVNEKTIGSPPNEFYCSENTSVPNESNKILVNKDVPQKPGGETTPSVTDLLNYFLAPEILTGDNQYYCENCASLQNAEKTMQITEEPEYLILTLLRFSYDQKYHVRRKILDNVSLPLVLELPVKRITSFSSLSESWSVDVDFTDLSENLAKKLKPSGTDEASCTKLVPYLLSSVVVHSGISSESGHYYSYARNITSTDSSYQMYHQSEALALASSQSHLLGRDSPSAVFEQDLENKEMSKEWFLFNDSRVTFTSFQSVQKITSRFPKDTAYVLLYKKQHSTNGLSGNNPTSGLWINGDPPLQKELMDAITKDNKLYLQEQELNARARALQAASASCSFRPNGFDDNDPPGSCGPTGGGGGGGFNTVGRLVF
In short: as §1

USP39 = molecular target: T3, USP39 (UniProt Q53GS9)
T3 sequence (whole entry): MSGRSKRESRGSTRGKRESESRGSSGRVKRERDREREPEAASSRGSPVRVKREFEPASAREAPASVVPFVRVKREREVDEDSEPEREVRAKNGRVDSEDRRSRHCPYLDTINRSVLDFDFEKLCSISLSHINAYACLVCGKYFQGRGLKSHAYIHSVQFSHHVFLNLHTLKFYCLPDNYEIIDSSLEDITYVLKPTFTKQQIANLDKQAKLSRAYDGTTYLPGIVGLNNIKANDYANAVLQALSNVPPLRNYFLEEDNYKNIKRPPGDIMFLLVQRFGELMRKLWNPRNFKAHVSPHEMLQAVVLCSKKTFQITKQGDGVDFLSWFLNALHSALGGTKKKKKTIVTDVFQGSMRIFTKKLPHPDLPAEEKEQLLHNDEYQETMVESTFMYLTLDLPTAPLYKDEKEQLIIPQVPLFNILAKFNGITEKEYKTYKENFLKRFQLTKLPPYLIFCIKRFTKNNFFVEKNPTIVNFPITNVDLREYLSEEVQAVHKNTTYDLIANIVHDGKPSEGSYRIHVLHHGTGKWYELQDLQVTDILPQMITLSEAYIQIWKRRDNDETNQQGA
In short: as §1

USP4 = molecular target: T4, USP4 (UniProt Q13107)
T4 sequence (whole entry): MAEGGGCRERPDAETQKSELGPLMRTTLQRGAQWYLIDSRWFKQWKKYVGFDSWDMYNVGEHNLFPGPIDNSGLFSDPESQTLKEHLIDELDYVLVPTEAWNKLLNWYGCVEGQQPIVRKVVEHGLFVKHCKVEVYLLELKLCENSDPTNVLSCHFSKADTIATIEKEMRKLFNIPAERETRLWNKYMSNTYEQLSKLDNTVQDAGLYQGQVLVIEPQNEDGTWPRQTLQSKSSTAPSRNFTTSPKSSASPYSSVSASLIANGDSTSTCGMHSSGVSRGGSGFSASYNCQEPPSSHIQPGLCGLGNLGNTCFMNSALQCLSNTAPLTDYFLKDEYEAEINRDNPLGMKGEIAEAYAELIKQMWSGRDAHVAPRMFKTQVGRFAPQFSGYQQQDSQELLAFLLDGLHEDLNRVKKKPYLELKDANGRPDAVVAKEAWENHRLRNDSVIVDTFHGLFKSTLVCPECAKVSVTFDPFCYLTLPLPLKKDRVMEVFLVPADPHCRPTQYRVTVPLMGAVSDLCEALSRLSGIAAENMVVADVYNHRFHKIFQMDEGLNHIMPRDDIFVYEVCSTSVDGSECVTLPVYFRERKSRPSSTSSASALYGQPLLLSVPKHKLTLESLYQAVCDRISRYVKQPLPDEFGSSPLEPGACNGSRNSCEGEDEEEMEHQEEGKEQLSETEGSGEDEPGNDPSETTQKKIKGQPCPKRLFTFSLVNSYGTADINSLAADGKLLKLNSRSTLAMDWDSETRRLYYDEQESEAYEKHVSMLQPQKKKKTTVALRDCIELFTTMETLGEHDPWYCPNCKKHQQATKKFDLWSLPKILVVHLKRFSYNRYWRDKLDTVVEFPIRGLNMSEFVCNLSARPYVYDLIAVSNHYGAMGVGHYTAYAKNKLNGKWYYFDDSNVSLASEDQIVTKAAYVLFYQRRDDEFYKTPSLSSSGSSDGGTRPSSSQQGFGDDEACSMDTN
In short: as §1

Measured: log2 ratio of Biotin-Ahx-Ub-VS probe labelling

USP34, sequence (Q70CQ2 whole entry, the tested form may be a part): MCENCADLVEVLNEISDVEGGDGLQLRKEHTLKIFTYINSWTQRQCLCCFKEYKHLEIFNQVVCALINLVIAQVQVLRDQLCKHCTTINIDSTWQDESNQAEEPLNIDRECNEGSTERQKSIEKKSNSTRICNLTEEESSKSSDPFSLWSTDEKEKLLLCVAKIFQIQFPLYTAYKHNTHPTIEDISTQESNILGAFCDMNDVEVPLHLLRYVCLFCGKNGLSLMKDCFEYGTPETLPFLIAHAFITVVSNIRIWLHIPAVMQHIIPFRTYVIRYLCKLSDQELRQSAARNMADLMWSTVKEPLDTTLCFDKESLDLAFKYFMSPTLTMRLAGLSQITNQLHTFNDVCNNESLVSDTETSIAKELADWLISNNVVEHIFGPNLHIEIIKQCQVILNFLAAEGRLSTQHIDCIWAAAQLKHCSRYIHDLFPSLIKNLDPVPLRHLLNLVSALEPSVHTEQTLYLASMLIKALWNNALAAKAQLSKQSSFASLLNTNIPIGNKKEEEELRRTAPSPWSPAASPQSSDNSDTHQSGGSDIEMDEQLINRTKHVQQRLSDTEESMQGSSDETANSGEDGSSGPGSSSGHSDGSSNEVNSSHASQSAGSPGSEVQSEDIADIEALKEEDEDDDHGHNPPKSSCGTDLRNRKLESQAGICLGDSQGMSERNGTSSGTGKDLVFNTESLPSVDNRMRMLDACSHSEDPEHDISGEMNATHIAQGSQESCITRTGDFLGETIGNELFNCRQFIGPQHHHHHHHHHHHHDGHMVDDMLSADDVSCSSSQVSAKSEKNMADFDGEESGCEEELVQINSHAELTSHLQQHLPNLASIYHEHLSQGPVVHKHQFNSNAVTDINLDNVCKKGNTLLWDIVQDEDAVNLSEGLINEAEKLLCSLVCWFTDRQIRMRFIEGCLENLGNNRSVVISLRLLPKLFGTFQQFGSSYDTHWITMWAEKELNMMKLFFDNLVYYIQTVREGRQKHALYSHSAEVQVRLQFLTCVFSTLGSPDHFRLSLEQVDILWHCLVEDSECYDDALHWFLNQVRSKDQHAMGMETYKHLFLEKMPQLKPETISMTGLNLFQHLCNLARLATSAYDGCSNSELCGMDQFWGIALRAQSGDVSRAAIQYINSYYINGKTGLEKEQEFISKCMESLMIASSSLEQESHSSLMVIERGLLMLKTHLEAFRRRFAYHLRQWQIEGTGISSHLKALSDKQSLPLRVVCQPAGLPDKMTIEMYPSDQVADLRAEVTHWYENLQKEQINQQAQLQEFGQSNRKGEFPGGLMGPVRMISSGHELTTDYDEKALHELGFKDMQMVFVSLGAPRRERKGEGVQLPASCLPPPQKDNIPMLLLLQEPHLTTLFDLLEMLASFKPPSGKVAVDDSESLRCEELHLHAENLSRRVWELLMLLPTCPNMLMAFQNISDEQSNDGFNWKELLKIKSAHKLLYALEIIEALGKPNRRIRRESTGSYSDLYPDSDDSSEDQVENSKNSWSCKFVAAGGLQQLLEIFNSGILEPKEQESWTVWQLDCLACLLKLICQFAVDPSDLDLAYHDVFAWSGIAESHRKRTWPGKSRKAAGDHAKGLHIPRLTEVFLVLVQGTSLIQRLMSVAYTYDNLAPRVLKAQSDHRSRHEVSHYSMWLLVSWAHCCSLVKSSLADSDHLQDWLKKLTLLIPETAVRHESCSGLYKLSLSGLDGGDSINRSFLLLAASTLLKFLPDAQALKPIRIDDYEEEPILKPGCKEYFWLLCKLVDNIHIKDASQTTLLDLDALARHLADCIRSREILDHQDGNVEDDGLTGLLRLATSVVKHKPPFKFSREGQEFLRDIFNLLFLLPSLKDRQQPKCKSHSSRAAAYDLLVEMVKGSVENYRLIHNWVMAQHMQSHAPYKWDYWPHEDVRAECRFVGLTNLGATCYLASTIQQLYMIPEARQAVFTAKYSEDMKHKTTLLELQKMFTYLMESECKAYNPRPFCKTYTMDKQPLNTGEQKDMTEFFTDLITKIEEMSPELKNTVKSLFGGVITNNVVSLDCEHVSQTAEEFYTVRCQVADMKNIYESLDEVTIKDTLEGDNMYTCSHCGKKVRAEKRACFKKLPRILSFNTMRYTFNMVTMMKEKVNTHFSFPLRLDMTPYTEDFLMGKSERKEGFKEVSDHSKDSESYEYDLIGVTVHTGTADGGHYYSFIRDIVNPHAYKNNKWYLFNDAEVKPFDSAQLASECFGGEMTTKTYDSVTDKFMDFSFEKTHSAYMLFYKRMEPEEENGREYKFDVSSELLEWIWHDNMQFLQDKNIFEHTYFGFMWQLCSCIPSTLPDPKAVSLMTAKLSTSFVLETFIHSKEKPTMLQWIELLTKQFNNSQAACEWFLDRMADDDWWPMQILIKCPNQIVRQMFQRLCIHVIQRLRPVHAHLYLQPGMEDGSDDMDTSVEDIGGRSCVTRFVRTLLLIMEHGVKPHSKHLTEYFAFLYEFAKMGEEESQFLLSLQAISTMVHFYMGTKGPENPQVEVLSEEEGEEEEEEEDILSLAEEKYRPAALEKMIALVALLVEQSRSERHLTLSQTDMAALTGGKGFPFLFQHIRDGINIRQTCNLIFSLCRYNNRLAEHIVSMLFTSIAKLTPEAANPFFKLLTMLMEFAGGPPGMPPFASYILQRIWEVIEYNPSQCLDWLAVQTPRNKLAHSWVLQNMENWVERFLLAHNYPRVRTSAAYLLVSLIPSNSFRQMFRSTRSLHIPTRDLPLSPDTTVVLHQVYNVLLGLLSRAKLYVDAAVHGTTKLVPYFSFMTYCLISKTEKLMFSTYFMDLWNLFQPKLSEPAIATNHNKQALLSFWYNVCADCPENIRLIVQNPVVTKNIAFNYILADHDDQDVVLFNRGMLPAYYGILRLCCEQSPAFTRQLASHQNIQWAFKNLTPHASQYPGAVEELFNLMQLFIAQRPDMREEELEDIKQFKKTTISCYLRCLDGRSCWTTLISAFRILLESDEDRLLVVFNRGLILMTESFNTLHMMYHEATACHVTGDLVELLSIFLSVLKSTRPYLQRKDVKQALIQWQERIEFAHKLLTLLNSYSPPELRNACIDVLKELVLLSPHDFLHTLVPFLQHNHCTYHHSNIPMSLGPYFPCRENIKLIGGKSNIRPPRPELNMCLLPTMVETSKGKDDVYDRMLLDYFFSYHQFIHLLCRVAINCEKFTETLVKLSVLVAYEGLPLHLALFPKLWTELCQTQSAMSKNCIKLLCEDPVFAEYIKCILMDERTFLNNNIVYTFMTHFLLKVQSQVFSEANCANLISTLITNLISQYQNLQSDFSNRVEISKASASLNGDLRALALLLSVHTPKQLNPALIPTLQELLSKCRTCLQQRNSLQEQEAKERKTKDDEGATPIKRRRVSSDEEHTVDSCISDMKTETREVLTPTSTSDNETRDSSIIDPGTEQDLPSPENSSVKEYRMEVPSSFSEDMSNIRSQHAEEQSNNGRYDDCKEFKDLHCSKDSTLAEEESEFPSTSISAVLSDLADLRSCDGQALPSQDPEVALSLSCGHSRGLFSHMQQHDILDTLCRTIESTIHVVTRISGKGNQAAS

CN(Cc1nc2ccccc2[nH]1)C(=O)CCl.Cl
inactive: USP34 -0.266 | USP36 0.0504 | USP38 0.056 | USP39 0.391 | USP4 -0.0216
